Results from PubChem BioAssay (NCATS).
Records with an inconclusive call do not appear. Activity calls are given as the source filed them. Calls follow the shape of the dose curve; as a rule, active = well fitted curve in the direction sought with a large enough effect; inconclusive = small, poorly fitted or top-dose-only effect, or another doubt; inactive = no such curve, though single readings can be large; an effect the other way counts as inactive or inconclusive.

What was measured:
[1] = Quantitative highthroughput screen to assess conditional lethalithy of NOMO1 cells grown in RPMI1640 with untreated serum (RPMI+s) (AID 1963876); also: nearly all actives have a fitted effect of over 35% in size
Summary of the method: (§1)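 Each medium arm—HPLM with 10% dialyzed FBS, or RPMI1640 with 5 mM glucose and 10% untreated or dialyzed FBS—was screened against an 11-point, 3-fold compound titration for 48 h at 37 °C, with CellTiter-Glo luminescence as endpoint.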

[2] = Quantitative highthroughput screen to assess conditional lethalithy of NOMO1 cells grown in RPMI1640 with dialyzed fetal bovine serum (RPMI+ds) (AID 1963877); also: nearly all actives have a fitted effect of over 30% in size; as to viability: series mostly up to about 46 µM
Summary of the method: as §1

[3] = Quantitative highthroughput screen to assess conditional lethalithy of NOMO1 cells grown in Human Plasma-Like Medium with dialyzed fetal bovine serum (HPLM+ds) (AID 1963878); also: nearly all actives have a fitted effect of over 35% in size
Summary of the method: as §1

[4] = Quantitative highthroughput screen to assess conditional lethalithy of P12 Ichikawa cells grown in Human Plasma-Like Medium with dialyzed fetal bovine serum (HPLM+ds) (AID 1963879); details: Potency: viability; also: nearly all actives have a fitted effect of over 35% in size; as to viability: series mostly up to about 46 µM
Summary of the method: as §1

[5] = Quantitative highthroughput screen to assess conditional lethalithy of P12 Ichikawa cells grown in RPMI1640 with dialyzed fetal bovine serum (RPMI+ds) (AID 1963880); details: Potency: P12-Ichikawa viability; also: nearly all actives have a fitted effect of over 35% in size
Summary of the method: as §1

[6] = Quantitative highthroughput screen to assess conditional lethalithy of P12 Ichikawa cells grown in RPMI1640 with untreated serum (RPMI+s) (AID 1963881); details: Potency: viability; also: nearly all actives have a fitted effect of over 35% in size; as to viability: series mostly up to about 46 µM
Summary of the method: as §1

[7] = Quantitative highthroughput screen to assess conditional lethalithy of SEM cells grown in Human Plasma-Like Medium with dialyzed fetal bovine serum (HPLM+ds) (AID 1963882); also: nearly all actives have a fitted effect of over 35% in size; as to viability: series mostly up to about 46 µM
Summary of the method: as §1

[8] = Quantitative highthroughput screen to assess conditional lethalithy of SEM cells grown in RPMI1640 with unreated serum (RPMI+s) (AID 1963883); also: nearly all actives have a fitted effect of over 35% in size
Summary of the method: as §1

[9] = Quantitative highthroughput screen to assess conditional lethalithy of SEM cells grown in RPMI1640 with dialyzed fetal bovine serum (RPMI+ds) (AID 1963884); also: nearly all actives have a fitted effect of over 35% in size; as to viability: series mostly up to about 46 µM
Summary of the method: as §1

Measured: Potency
Potency is read from the fitted curve at half-maximal effect.

CN(C)CCC=C1c2ccccc2COc2ccc(CC(=O)O)cc21
inactive: all assays above

Clc1ccc2c(c1)C(N1CCNCC1)=Nc1ccccc1O2
inactive: all assays above

CCOc1cc2ncc(C#N)c(Nc3ccc(F)c(Cl)c3)c2cc1NC(=O)C=CCN(C)C
active: [1] 16600 nM | [2] 7430 nM | [3] 4690 nM | [4] 3720 nM | [5] 5260 nM | [6] 5260 nM | [7] 1320 nM | [8] 418 nM | [9] 743 nM

NS(=O)(=O)OC[C@@H]1C[C@@H](n2ccc3c(N[C@H]4CCc5ccccc54)ncnc32)C[C@H]1O
active: [1] 526 nM | [2] 526 nM | [3] 590 nM | [4] 2960 nM | [5] 1660 nM | [6] 2090 nM | [7] 1480 nM | [8] 1480 nM | [9] 1320 nM

C[C@H](NC(=O)C(C#N)=Cc1cccc(Br)n1)c1ccccc1
active: [1] 2640 nM | [2] 3320 nM | [3] 1870 nM | [4] 1480 nM | [5] 2350 nM | [6] 2350 nM | [7] 1320 nM | [8] 935 nM | [9] 1320 nM

CCC(C=C[C@@H]1OC(=O)C=C[C@H]1C)=C[C@H](C)CC=CC(C)=C[C@@H](C)C(=O)[C@@H](C)[C@H](O)[C@@H](C)CC(C)=CC(=O)O
active: [1] 110 nM | [2] 87.7 nM | [3] 78.2 nM | [4] 110 nM | [5] 87.7 nM | [6] 87.7 nM | [7] 34.9 nM | [8] 15.6 nM | [9] 22 nM

CN[C@@H]1[C@@H](O)[C@@H](O[C@@H]2[C@@H](O)[C@H](O[C@H]3O[C@H](CN)[C@@H](O)[C@H](O)[C@@H]3O)[C@@H](N)C[C@@H]2NC(=O)[C@@H](O)CN)OC[C@]1(C)O
inactive: all assays above

CC(=O)OCC(=O)[C@@]1(O)CC[C@H]2[C@@H]3CCC4=CC(=O)CC[C@]4(C)[C@@H]3C(=O)C[C@@]21C
inactive: all assays above

O=C(C=Cc1cccc(S(=O)(=O)Nc2ccccc2)c1)NO
active: [1] 17100 nM | [2] 12100 nM | [3] 13600 nM | [4] 4810 nM | [5] 6050 nM | [6] 4290 nM | [7] 679 nM | [8] 605 nM | [9] 762 nM

C[C@H](CCC(=O)O)[C@H]1CC[C@H]2[C@@H]3[C@H](O)C[C@@H]4C[C@H](O)CC[C@]4(C)[C@@H]3CC[C@]12C
inactive: all assays above

CN(C)CC=CC(=O)Nc1cc2c(Nc3ccc(F)c(Cl)c3)ncnc2cc1O[C@H]1CCOC1
active: [1] 1870 nM | [2] 1870 nM | [3] 1660 nM | [4] 1660 nM | [5] 2350 nM | [6] 1870 nM | [7] 1050 nM | [8] 743 nM | [9] 1180 nM
